Data from the antibiotic and cytotoxicity screens of Wong et al. (2023).
The whole screen tested about 39,000 compounds, of which about 1,500 (3.8%) were called active. For the sample, actives were picked, then their nearest neighbours and some compounds at random.

tested on: HSkMC (human skeletal muscle cells); test: cytotoxicity call (relative viability < 0.9); settings: 10 µM

Row | SMILES | cytotoxicity call
1 | Cc1ccc(S(=O)(=O)N(C)C[C@H]2Oc3c(NC(=O)Nc4ccc(C(F)(F)F)cc4)cccc3C(=O)N([C@@H](C)CO)C[C@H]2C)cc1 | active
2 | O=C1CN(S(=O)(=O)Cc2ccccc2)C[C@H]2[C@H](c3ccc(C#Cc4cccc(F)c4)cc3)[C@H](CO)N12 | active
3 | Cc1ccc(S(=O)(=O)Nc2ccc3c(c2)C(=O)N([C@H](C)CO)C[C@H](C)[C@@H](CN(C)C(=O)NC(C)C)O3)cc1 | inactive
4 | C[C@@H]1CCCCO[C@H](CN(C)CC2CCCCC2)[C@@H](C)CN([C@@H](C)CO)C(=O)c2cc(NS(=O)(=O)c3cccs3)ccc2O1 | inactive
5 | C[C@@H]1CN([C@@H](C)CO)C(=O)c2cccc(NS(C)(=O)=O)c2O[C@H]1CN(C)C(=O)Nc1ccc(C(F)(F)F)cc1 | inactive
6 | C[C@@H]1CN([C@@H](C)CO)C(=O)c2cc(NC(=O)Nc3ccc(C(F)(F)F)cc3)ccc2O[C@@H](C)CCCCO[C@H]1CN(C)C(=O)c1ccccc1 | inactive
7 | CC(=CCC1=C(C)C(=O)c2ccccc2C1=O)CCCC(C)CCCC(C)CCCC(C)C (configuration not stated) | inactive
8 | C[C@@H]1CCCCO[C@H](CN(C)Cc2ccncc2)[C@@H](C)CN([C@H](C)CO)C(=O)c2cc(NS(C)(=O)=O)ccc2O1 | inactive
9 | C[C@@H]1CCCCO[C@H](CN(C)Cc2ccc3c(c2)OCO3)[C@H](C)CN([C@H](C)CO)C(=O)c2cc(NC(=O)Nc3ccc(C(F)(F)F)cc3)ccc2O1 | active
10 | C[C@@H]1CN([C@H](C)CO)C(=O)c2cc(/C=C/c3ccccc3)cnc2O[C@H]1CN(C)C(=O)c1cnccn1 | inactive
11 | COc1ccc(NC(=O)Nc2cccc3c2O[C@H](CN(C)Cc2ccc(Oc4ccccc4)cc2)[C@@H](C)CN([C@@H](C)CO)C3=O)cc1 | active
12 | C[C@H](CO)N1C[C@H](C)[C@@H](CN(C)Cc2ccc(-c3ccccc3)cc2)Oc2ccc(NC(=O)Nc3ccc(F)cc3)cc2C1=O | inactive
13 | C[C@H]1CN([C@@H](C)CO)C(=O)Cc2cc(NS(=O)(=O)c3ccc(F)cc3)ccc2O[C@H]1CN(C)S(=O)(=O)c1cn(C)cn1 | inactive
14 | C[C@@H]1CN([C@@H](C)CO)C(=O)c2cccc(NC(=O)Nc3ccc(C(F)(F)F)cc3)c2O[C@@H]1CN(C)C(=O)NC1CCCCC1 | inactive
15 | C[C@H](CO)N1C[C@H](C)[C@H](CN(C)C(=O)C2CCCCC2)OCCCC[C@H](C)Oc2ccc(NS(=O)(=O)c3ccc(Cl)cc3)cc2C1=O | inactive
16 | C[C@H]1CN([C@@H](C)CO)C(=O)Cc2cc(NC(=O)C3CCCCC3)ccc2O[C@@H]1CN(C)C(=O)Nc1ccc(C(F)(F)F)cc1 | inactive
17 | C[C@H]1CN([C@@H](C)CO)C(=O)c2cc(NS(=O)(=O)c3ccc(Cl)cc3)ccc2O[C@H]1CN(C)C(=O)Nc1cccc2ccccc12 | inactive
18 | Cc1ccc(S(=O)(=O)N(C)C[C@H]2Oc3ncc(-c4ccncc4)cc3C(=O)N([C@H](C)CO)C[C@H]2C)cc1 | inactive
19 | C[C@@H]1CCCCO[C@H](CN(C)CC2CC2)[C@@H](C)CN([C@H](C)CO)C(=O)c2cc(NC(=O)Nc3cccc4ccccc34)ccc2O1 | inactive
20 | C[C@H](CO)N1C[C@H](C)[C@H](CN(C)Cc2ccc(C(=O)O)cc2)Oc2ccc(NC(=O)c3ccncc3)cc2CC1=O | inactive
21 | C[C@@H]1CN([C@@H](C)CO)C(=O)c2cc(NC(=O)Nc3cccc4ccccc34)ccc2O[C@H]1CN(C)C(=O)Nc1cccc2ccccc12 | inactive
22 | C=CC[C@@H](CC(=O)N[C@H](CO)Cc1ccccc1)C(=O)NC[C@@H](OC(=O)[C@@H](CC=C)Cc1ccc(F)cc1)c1ccccc1 | inactive
23 | COc1ccc(NC(=O)Nc2cccc3c2O[C@@H](CN(C)C(=O)Nc2ccc(C(F)(F)F)cc2)[C@H](C)CN([C@H](C)CO)C3=O)cc1 | inactive
24 | C[C@H]1C(=O)C(=O)[C@@H]2O[C@@H]2C1=O | inactive

Row | SMILES | cytotoxicity call
25 | Cc1cc(CN)cc(C)c1NC(=O)c1ccc(-c2cc(Cl)ccc2Cl)o1 | active
26 | COc1ccc(CN(C)C[C@H]2Oc3c(NC(=O)C4CCOCC4)cccc3C(=O)N([C@@H](C)CO)C[C@@H]2C)cc1 | inactive
27 | C[C@@H]1CN([C@@H](C)CO)S(=O)(=O)c2ccc(-c3ccccc3F)cc2O[C@H]1CN(C)Cc1cncnc1 | inactive
28 | CC[C@H](C)n1ncn(-c2ccc(N3CCN(c4ccc(OC[C@H]5CO[C@](Cn6cncn6)(c6ccc(Cl)cc6Cl)O5)cc4)CC3)cc2)c1=O | active
29 | Cc1ccc(S(=O)(=O)Nc2ccc3c(c2)C(=O)N([C@@H](C)CO)C[C@H](C)[C@H](CN(C)Cc2ccc(C(F)(F)F)cc2)O3)cc1 | inactive
30 | C[C@@H]1CCCCO[C@H](CN(C)Cc2ccc3c(c2)OCO3)[C@H](C)CN([C@H](C)CO)C(=O)c2cc(NC(=O)Nc3cccc4ccccc34)ccc2O1 | active
31 | Cc1ccc(O)c(C(C)(C)C)c1 | inactive
32 | C[C@@H]1CN([C@@H](C)CO)C(=O)c2cc(NC(=O)Nc3ccccc3)ccc2O[C@@H]1CN(C)Cc1ccc(C(F)(F)F)cc1 | inactive
33 | O=C(C[C@@H]1C=C[C@@H](NC(=O)CN2CCOCC2)[C@@H](CO)O1)NCc1cccc(F)c1 | inactive
34 | Cc1ccc(S(=O)(=O)N(C)C[C@@H]2Oc3c(NC(=O)c4ccncc4)cccc3C(=O)N([C@H](C)CO)C[C@@H]2C)cc1 | inactive
35 | C[C@H](CO)N1C[C@H](C)[C@H](CN(C)C(=O)Nc2ccc(F)cc2)OCCCC[C@H](C)Oc2ccc(NC(=O)C3CCCCCC3)cc2C1=O | inactive
36 | C[C@@H]1CCCCO[C@@H](CN(C)Cc2ccc(Cl)c(Cl)c2)[C@H](C)CN([C@@H](C)CO)C(=O)c2cc(NS(=O)(=O)c3ccccc3)ccc2O1 | active
37 | C[C@@H]1CCCCO[C@H](CN(C)C(=O)Nc2cccc3ccccc23)[C@H](C)CN([C@H](C)CO)C(=O)c2cc(NC(=O)C3CCCCC3)ccc2O1 | inactive
38 | COc1ccc(NC(=O)N(C)C[C@H]2Oc3c(NC(=O)Nc4ccc(C(F)(F)F)cc4)cccc3C(=O)N([C@@H](C)CO)C[C@@H]2C)cc1 | active
39 | C[C@@H]1CN([C@H](C)CO)C(=O)Cc2cc(NC(=O)Nc3ccc(C(F)(F)F)cc3)ccc2O[C@H]1CN(C)Cc1ccc(Oc2ccccc2)cc1 | active
40 | COc1ccc([Si](C)(C)[C@@H]2[C@@H](CCO)O[C@]3(C(=O)N(Cc4ccccc4)c4ccc(N(C=O)c5ccccc5)cc43)[C@H]2C)cc1 | inactive
41 | C[C@@H]1CCCCO[C@H](CN(C)C(=O)Nc2cccc3ccccc23)[C@H](C)CN([C@H](C)CO)C(=O)c2cc(NS(C)(=O)=O)ccc2O1 | inactive
42 | C[C@H]1CN([C@@H](C)CO)C(=O)c2cccc(NC(=O)Nc3cccc4ccccc34)c2O[C@@H]1CN(C)S(=O)(=O)c1ccc(Cl)cc1 | inactive
43 | CN(C)CCCC1(c2ccc(F)cc2)OCc2cc(C#N)ccc21.O=C(O)C(=O)O (configuration not stated) | inactive
44 | C[C@@H]1CCCCO[C@H](CN(C)Cc2ccccc2)[C@H](C)CN([C@H](C)CO)C(=O)c2cc(NC(=O)Nc3ccc(F)cc3)ccc2O1 | inactive
45 | C[C@H]1CN([C@@H](C)CO)C(=O)c2c(c3ccccc3n2C)-c2ccccc2CO[C@H]1CN(C)Cc1ccc(C(F)(F)F)cc1 | inactive
46 | COc1ccc(NC(=O)N(C)C[C@@H]2OCCCC[C@@H](C)Oc3ccc(NS(=O)(=O)c4ccccc4)cc3C(=O)N([C@@H](C)CO)C[C@H]2C)cc1 | inactive
47 | C[C@@H]1CN([C@H](C)CO)C(=O)c2cc(NC(=O)CCC(F)(F)F)ccc2O[C@@H]1CN(C)C(=O)Nc1cccc2ccccc12 | inactive
48 | C[C@H]1CCCCO[C@@H](CN(C)S(=O)(=O)c2ccccc2)[C@@H](C)CN([C@@H](C)CO)C(=O)c2cc(NC(=O)Nc3ccc(C(F)(F)F)cc3)ccc2O1 | inactive

Row | SMILES | cytotoxicity call
49 | CC(C)NC(=O)Nc1ccc2c(c1)C(=O)N([C@@H](C)CO)C[C@H](C)[C@H](CN(C)S(=O)(=O)c1cccs1)O2 | inactive
50 | C[C@@H]1CN([C@H](C)CO)C(=O)c2cc(NS(=O)(=O)c3ccc(Cl)cc3)ccc2O[C@H]1CN(C)Cc1ccc(Cl)c(Cl)c1 | inactive
51 | CN(C)c1nc(SCCO)nc(N(C)C)n1 | inactive
52 | O=C(C[C@H]1C[C@@H]2c3cc(NS(=O)(=O)c4ccc(F)cc4)ccc3O[C@@H]2[C@@H](CO)O1)NCc1cccc(F)c1 | inactive
53 | O=S(=O)(N1CCOCC1)N1CCCN(S(=O)(=O)N2CCOCC2)CC1 | inactive
54 | COc1ccc(NC(=O)Nc2ccc3c(c2)CC(=O)N([C@@H](C)CO)C[C@@H](C)[C@H](CN(C)Cc2ccc(Cl)c(Cl)c2)O3)cc1 | inactive
55 | C[C@H]1CCCCO[C@@H](CN(C)Cc2ccc3c(c2)OCO3)[C@@H](C)CN([C@@H](C)CO)C(=O)c2cc(NC(=O)Nc3ccc(C(F)(F)F)cc3)ccc2O1 | active
56 | C[C@@H]1CCCCO[C@H](CN(C)C(=O)CCC(F)(F)F)[C@H](C)CN([C@@H](C)CO)C(=O)c2cc(NC(=O)Nc3ccc4c(c3)OCO4)ccc2O1 | inactive
57 | C[C@@H]1CCCCO[C@H](CN(C)S(=O)(=O)c2cccs2)[C@@H](C)CN([C@H](C)CO)C(=O)c2cc(NC(=O)Nc3ccc(C(F)(F)F)cc3)ccc2O1 | inactive
58 | C[C@@H]1CN([C@@H](C)CO)C(=O)Cc2cc(NC(=O)Nc3ccccc3)ccc2O[C@@H]1CN(C)Cc1ccc(-c2ccccc2)cc1 | inactive
59 | COC(=O)c1c(CC[C@@H](CO)NC(=O)N[C@H](Cn2cc(Cc3ccccc3)nn2)C(C)C)oc(C(C)=O)c1C(=O)OC | inactive
60 | COc1ccc(S(=O)(=O)N(C)C[C@@H]2OCCCC[C@H](C)Oc3ccc(NC(=O)Nc4ccccc4)cc3C(=O)N([C@@H](C)CO)C[C@@H]2C)cc1 | inactive
61 | C[C@@H]1CN([C@@H](C)CO)C(=O)c2cccc(NC(=O)C3CCOCC3)c2O[C@H]1CN(C)Cc1ccncc1 | inactive
62 | CC(=O)N[C@H]1[C@H](Oc2nc3cc(C)ccc3o2)O[C@H](CO)[C@@H](O)[C@@H]1O | inactive
63 | C[C@@H]1CN([C@@H](C)CO)C(=O)c2cc(NS(=O)(=O)c3ccccc3)ccc2O[C@H]1CN(C)Cc1ccc(-c2ccccc2)cc1 | inactive
64 | C[C@H](CO)N1C[C@H](C)[C@@H](CN(C)Cc2ccc(C(F)(F)F)cc2)Oc2ccc(NC(=O)Nc3ccc(C(F)(F)F)cc3)cc2CC1=O | active
65 | O=C(Nc1ccc(F)cc1)N[C@@H]1C[C@@H]2O[C@@H](CO)CC[C@@H]2O[C@@H]1CCc1ccc(-c2ccccc2)cc1 | inactive
66 | NC(=O)CNC(=O)c1cccc(Cl)c1 | inactive
67 | CC(C)NC(=O)Nc1ccc2c(c1)CC(=O)N([C@H](C)CO)C[C@@H](C)[C@@H](CN(C)Cc1ccc(Oc3ccccc3)cc1)O2 | active
68 | Cc1noc(C)c1NC(=O)Nc1ccc2c(c1)CC(=O)N([C@@H](C)CO)C[C@@H](C)[C@@H](CN(C)Cc1ccc(Oc3ccccc3)cc1)O2 | inactive
69 | C[C@@H]1CN([C@H](C)CO)C(=O)c2cccc(NC(=O)Nc3ccccc3)c2O[C@@H]1CN(C)C(=O)Nc1cccc2ccccc12 | inactive
70 | C[C@H](CO)N1C[C@H](C)[C@H](CN(C)Cc2ccc(C(F)(F)F)cc2)OCCCC[C@H](C)Oc2ccc(NC(=O)Nc3ccc4c(c3)OCO4)cc2C1=O | inactive
71 | CN1C(=O)CO[C@H]2CN(C(=O)NCc3cccnc3)C[C@@H]21 | inactive
72 | C[C@H](CO)N1C[C@H](C)[C@@H](CN(C)C(=O)Nc2cccc3ccccc23)Oc2ccc(NC(=O)Cc3ccccc3)cc2CC1=O | active
